Source: PubChem BioAssay
Sampled rows, rich in hits. Any-hit rate of the full collection: about 3.5%.
GPR151 ag – activates the human receptor GPR151. Q8TDV0. PathHunter beta-arrestin GPR151 cells, luminescence. activation, % at 11.2 µM. hit rate 1% among 650,000; in the data active means activation above about 4.9%;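 further: 0% = median of compound wells and 100% = cells with positive control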
TEAD-YAP block – TEAD-YAP interaction inhibition | HEK-TIYL cells, TEAD-Gal4/YAP UAS-luciferase luminescence | inhibition, % at 9.12 µM | AID 1259422 | hit rate 1.4% among 640,000; in the data active means inhibition above about 32%;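 further: 0% = median of test compound wells and 100% = reference inhibitor wells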
MITF primary – human MITF inhibition, primary screen. O75030. AlphaScreen MITF homodimerization, bead proximity signal. inhibition, % at 2.6 µM. hit rate 0.91% among 650,000; in the data active means inhibition above about 50%;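 further: 0% = vehicle wells with protein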
Target sequence (O75030 whole entry, looked up): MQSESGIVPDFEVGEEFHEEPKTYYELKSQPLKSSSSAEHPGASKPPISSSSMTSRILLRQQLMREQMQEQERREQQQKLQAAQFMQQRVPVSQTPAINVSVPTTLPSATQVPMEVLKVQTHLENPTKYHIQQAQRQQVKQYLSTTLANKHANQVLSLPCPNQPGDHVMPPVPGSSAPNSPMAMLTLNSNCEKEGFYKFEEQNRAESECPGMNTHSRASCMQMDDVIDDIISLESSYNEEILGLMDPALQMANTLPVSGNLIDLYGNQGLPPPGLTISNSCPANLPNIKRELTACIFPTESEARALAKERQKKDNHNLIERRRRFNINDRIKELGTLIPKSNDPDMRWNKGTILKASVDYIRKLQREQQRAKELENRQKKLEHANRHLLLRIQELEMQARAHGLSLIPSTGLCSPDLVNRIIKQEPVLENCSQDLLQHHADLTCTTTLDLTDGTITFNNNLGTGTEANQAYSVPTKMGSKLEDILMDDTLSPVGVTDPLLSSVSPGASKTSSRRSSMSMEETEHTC
FBW7 activator – activators of human E3 ligase FBW7; normalized activity (activation), % at 26.1 µM; AID 1259310; AlphaScreen FBW7–phospho-cyclin E peptide binding, activator screen; Q969H0; hit rate 0.13% among 650,000; in the data active means normalized activity above about 1.9%;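 further: purified mutant Fbw7 with reduced substrate affinity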
Active calls of the source: *.

SMILES | GPR151 ag | TEAD-YAP block | MITF primary | FBW7 activator
CCOc1ccccc1-n1c(C)cc(/C=C2\C(=N)N3C(C)=CSC3=NC2=O)c1C | 1 | 7 | -2 | 1
Cc1ccc(CNC(=O)c2cc(C)[nH]n2)cc1 | 1 | -5 | 0 | 0
COc1cc(-c2nc(C=Nc3cc(Cl)ccc3Cl)c(O)o2)cc(OC)c1OC | -1 | 2 | -3 | 0
O=C(Nc1nc2ccccc2s1)c1ccccc1Cl | -10 | 81* | -18 | 0
COc1ccc(C(=O)Nc2ccccc2C(=O)NC(C(=O)NNC(=O)c2ccc(Cl)cc2Cl)C(C)C)cc1 (centres undefined) | 0 | 0 | 14 | 0
COc1ccc(N2C(SC)=NC(=Nc3ccc(C)cc3)C23CCC(C(C)(C)C)CC3)cc1 (centres undefined) | 0 | 2 | 13 | 0
O=C1NC(=O)N(Cc2ccco2)C(=O)/C1=C\c1ccc(-c2ccc(C(=O)O)cc2)o1 | -1 | -2 | 52* | 0
Nc1cccc(-c2nc(NCCCN3CCCC3=O)c3ncn(C4CCCCC4)c3n2)c1 | -1 | 8 | -2 | 0
Cc1cccc(C)c1NC1=NC(=S)N(c2ccc(Cl)cc2)C1(C)Cc1ccccc1 (centres undefined) | 0 | 16 | 8 | 0
O=C(Cn1cnc2c(oc3ccccc32)c1=O)NC1CCCCC1 | 0 | 3 | 7 | 0
COc1ccccc1N1CCN(C2CCCN(C3CCC3)C2)CC1 (centres undefined) | 1 | -2 | 12 | 0
O=C(OCc1cc(=O)oc2cc(O)c(O)cc12)c1cc(Cl)ccc1[N+](=O)[O-] | 1 | 6 | 64* | 0
CC1(C)c2ssc(=S)c2-c2ccccc2N1C(=O)C1CC1 | 0 | -5 | 6 | 0
O=C1c2ccccc2NC(c2ccc3c(c2)OCO3)N1c1ccc(Cl)c(Cl)c1 (centres undefined) | -4 | -21 | 17 | 1
CCOC(=O)c1c(-c2ccc(OCC)cc2)csc1NC(=O)/C=C/C(=O)O | -1 | 48* | 16 | 0
O=C(Nc1cc(Cl)c(Cl)cc1Cl)c1ccccc1Br | 0 | -13 | 11 | 0
COc1cc(/C=N/NC(=O)c2cccc(NC(C)=O)c2)cc(Cl)c1O | 0 | 0 | 63* | 0
COc1ccc(C(=O)NC2CCSC2=O)cc1[N+](=O)[O-] (centres undefined) | -1 | -6 | 21 | 2.0*
COc1cccc(-c2cnc3ccc(NC4CCOCC4)nn23)c1 | -1 | 57* | -3 | 0
Clc1cccc(Nc2nc3nonc3nc2N2CCOCC2)c1 | 1 | 57* | 3 | 0
Cc1ccc(-c2nnc(SCC(=O)N3CCCCC3C)o2)cc1C (centres undefined) | 0 | -8 | 14 | 1
COc1ccc(-c2nc(Nc3cc(OC)c(OC)c(OC)c3)nc(OC)n2)cc1 | -1 | 45* | -2 | 0
CCOC(=O)c1cc2c(=O)n3ccccc3nc2n(CCOC)c1=NC(=O)C1CCCCC1 | -2 | 37* | -3 | 0
CNC(=O)c1ncccc1Nc1cc(Nc2ccc3c(c2)CCC(=O)N3)ncc1C(F)(F)F | 1 | 35* | -8 | 0
CNC(=O)c1ccccc1Nc1cc(NC(=O)Cc2c(Cl)cccc2Cl)ncc1C(F)(F)F | -1 | 56* | 12 | 0
SMILES | GPR151 ag | TEAD-YAP block | MITF primary | FBW7 activator
O=C(Nc1ccc2nc(-c3ccco3)c(-c3ccco3)nc2c1)N1CCCC1 | 0 | 2 | 94* | 0
Brc1cccc(-c2nc3ccccc3[nH]2)c1 | -4 | -51 | 9 | 1.9*
CCOC(=O)C1(Cc2cccc(OC)c2)CCN(Cc2c(C)nc3sccn23)CC1 | 1 | 26 | 12 | 0
c1ccc(CCNc2nccn3c(-c4ccsc4)cnc23)nc1 | -1 | 50* | -14 | -1
O=C1CCCN1CCn1cnc2c(NCCOc3ccccc3)nc(Nc3ccc(-n4ccnc4)cc3)nc21 | 2 | 3 | 14 | 0
CCOC(=O)CNC(=O)c1sc2nc(C)nc(N(C)c3ccc(C(C)C)cc3)c2c1C | 1 | 0 | 15 | 2.3*
Cc1ccccc1N(CC(=O)N1CCN(c2ccccc2)CC1)S(=O)(=O)c1ccccc1 | 0 | 10 | -4 | 0
Cc1cc(=O)oc2cc(NC(=O)Cn3ncc4c3-c3ccccc3OC4)ccc12 | 0 | 49* | -1 | 0
COc1ccccc1N1C(=O)/C(=C\c2cccn2C)C(=O)NC1=S | 0 | 14 | 56* | 0
COc1ccc(NS(=O)(=O)c2ccc3c(c2)OC(C)CN3C(C)=O)cc1OC (centres undefined) | -2 | 40* | 5 | 0
Cc1ccc(-c2c3cc(O)c(=O)cc-3oc3cc(O)c(O)cc23)cc1 | 1 | 5 | 102* | 0
CCCc1cc(N2CCC(C(N)=O)CC2)n2cnnc2n1 | 1 | -2 | -6 | 0
COC(=O)c1c(OCc2ccccn2)cc(=O)n2c1CCN(C(=O)c1ccccc1C)CC2 | -1 | -1 | -15 | 0
O=C1C2ON(c3ccccc3)C(c3ccc(O)cc3)C2C(=O)N1c1ccccc1 (centres undefined) | 0 | -6 | 9 | 0
COc1cccc(N=C2NC(=O)/C(=C/c3ccc(OC)c(OC)c3)S2)c1 | -1 | 48* | -6 | 0
COc1cccc(/C=N/NC(=O)c2ccn(C)n2)c1O | -1 | -30 | 9 | 0
COC(=O)c1c(NC(=O)c2ccc3c(c2)OCO3)sc(C(N)=O)c1C | 0 | 0 | -6 | 0
CCOC(=O)c1c(-c2ccccc2)csc1NC(=O)CC | 0 | -2 | -14 | 0
CSc1ccc(CNc2ncc(-c3cccc([N+](=O)[O-])c3)n2C)cc1 | 0 | -2 | 50 | 0
COCC(=O)N(C)C(Cc1ccc(F)cc1)C1CCN(C(=O)c2ccccc2)CC1 (centres undefined) | 1 | 13 | -2 | 0
Cc1ccc(-c2cc(C(=O)NN)[nH]n2)cc1 | -1 | -4 | 15 | 0
COc1cc(Nc2nccn3c(-c4ccc(F)cc4)cnc23)cc(OC)c1OC | 0 | 51* | 3 | 0
O=C(CSc1nc2ccsc2c(=O)n1-c1ccc(F)cc1)Nc1ccccc1Cl | 0 | 33* | 9 | 1
COc1cc([C@@H]2c3cc4c(cc3[C@H](O)C3COC(=O)[C@@H]32)OCO4)cc(OC)c1OC (some centres undefined) | 1 | 55* | -1 | 0
COc1cccc(NC(=O)c2ccc(-c3ccc4c(c3)OCO4)nc2N2CCOCC2)c1 | -1 | 1 | -2 | 0
SMILES | GPR151 ag | TEAD-YAP block | MITF primary | FBW7 activator
CCN1CCN(C(=O)c2ccccc2[N+](=O)[O-])CC1 | 0 | 2 | -12 | 0
COc1cccc(C2=Nn3c(nnc3-c3cccc(C)c3)SC2)c1 | 0 | 48* | 9 | 0
Cc1ccc(O)c(/C=N/NC(=O)c2ccccc2)c1 | -2 | 59* | 26 | -2
COc1ccc(OC)c(NC(=O)C(=O)N/N=C/c2ccc(C(=O)O)cc2)c1 | 0 | 3 | 9 | 0
c1ccc(CCNc2ccc3ncc(-c4ccc(N5CCOCC5)cc4)n3n2)nc1 | -1 | 47* | 19 | 0
Cc1cc(Nc2cc3ccccc3cc2O)n2ncnc2n1 | -1 | 65* | -3 | 0
CC(=O)Nc1ccc(C(=O)NCC(=O)OCc2ccc(C(=O)c3ccccc3)cc2)cc1 | 1 | 44* | 3 | 0
